# Laboratory results: PubChem BioAssay (EPA / NIEHS)
# Inconclusive results are not listed. Calls of active or inactive are those of the source. How the source made its calls, unless noted: active means hit-call score of the fitted dose curve at least 0.9, where 1 is the maximum; inactive means score below 0.9.
# Tests used:
# SERPINA7 (gene 6906) = assay: CCTE_GLTED_hTBG: CCTE's human Thyroxine-binding Globulin (TBG) Inhibition Assay, Great Lakes Toxicology and Ecology Division (GLTED) Lab (AID 2284343; active means hit-call score of the fitted dose curve at least 0.9, where 1 is the maximum;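 further: active chemicals lower fluorescence versus DMSO baseline by displacing probe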)
# In short: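 hTBG + test chem, 2 h; ANSA probe displacement; fluorescence readout ex380/em475; DMSO = neg ctrl/baseline; cell-free.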
# [1] = CCTE_Deisenroth_5AR_NBTE_donor: CCTE's 5alpha-reductase NanoBRET Target Engagement Assay […], Deisenroth Lab (AID 2284319); conditions: actives raise or lower the signal
# In short: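 Donor NanoLuc luminescence at 460-20 nm is the read-out, serving artifact detection. Transiently expressed SRD5A2-NanoLuc in HEK293T; 5 h total chemical exposure, testosterone tracer added for the final 2 h; fitting bidirectional relative to DMSO baseline.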
# [2] = CCTE_Deisenroth_5AR_NBTE_acceptor: CCTE's 5alpha-reductase NanoBRET Target Engagement Assay - Autofluorescence Screen, Deisenroth Lab (AID 2284321); conditions: actives raise or lower the signal;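 further: compound fluorescence in the acceptor channel under 460 nm excitation flags autofluorescence artifacts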
# In short: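 Autofluorescence check: ToxCast chemicals, nominal 100 uM, excitation 460 nm, n=3 runs. Acceptor fluorescence endpoint, bidirectional fit relative to DMSO. Parent assay in HEK293T, 5 h post-dose.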
# SRD5A2 (gene 6716) = assay: CCTE_Deisenroth_5AR_NBTE_ratio: CCTE's 5alpha-reductase NanoBRET Target Engagement Assay - Ratio, Deisenroth Lab (AID 2284322); conditions: actives raise or lower the signal
# In short: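 HEK293T transiently expressing SRD5A2-NanoLuc; cells exposed to chemical (8-point, 10 nM - 29.9 uM) for 5 h total, testosterone tracer added for final 2 h. NanoBRET acceptor/donor ratio (650/460 nm), bidirectional fit vs DMSO.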
# [3] = test system: Brachyury (BRA) Protein Expression, Deisenroth Lab, TBXT (gene 6862); assay: CCTE_Deisenroth_DEVTOX-GLR_legacy_Bra: (Legacy) CCTE's DevTox GLR-Endo Assay Evaluation of Brachyury (BRA) Protein Expression, Deisenroth Lab (AID 2284329)
# In short: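 Human pluripotent RUES2-GLR line was exposed twice during 48 h differentiation to a 10-point series, 1 nM - 200 uM. Fraction of Bra-positive cells was scored by imaging against pluripotent baseline and fitted after 0.2% DMSO subtraction.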
# [4] = CCTE_Deisenroth_DEVTOX-GLR_legacy_CellCount: (Legacy) Viability Assessment in CCTE's DevTox GLR-Endo Assay, Deisenroth Lab (AID 2284331); conditions: actives raise or lower the signal
# In short: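 Nuclei count by fluorescence high-content imaging (5 fields/well) after 48 h differentiation of RUES2-GLR cells. Two exposures, 24 h apart; 1 nM - 200 uM series; n=4. Bidirectional fit vs DMSO.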
# [5] = test system: SRY-box transcription factor 17 (SOX17) Protein Expression, Deisenroth Lab, SOX17 (gene 64321); assay: CCTE_Deisenroth_DEVTOX-GLR_legacy_Sox17: (Legacy) CCTE's DevTox GLR-Endo Assay Evaluation of SRY-box transcription factor 17 (SOX17) Protein Expression, Deisenroth Lab (AID 2284341); conditions: actives raise or lower the signal
# In short: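 RUES2-GLR human pluripotent cells, seeded 24 h, then differentiated 48 h in defined media with two chemical exposures 24 h apart (1 nM - 200 uM, 10 points). Sox17+ fraction from high-content fluorescence imaging; bidirectional fit versus 0.2% DMSO.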
# [6] = VALA_MIGHUV2_WoundArea: VALA Sciences human Umbilical Vein Endothelial Cell Migration (MIGHUV) Assay, Area of Scratch Wound after Recovery (AID 2284316; active means hit-call score of the fitted dose curve at least 0.9, where 1 is the maximum)
# In short: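 HUVEC seeded at 9000 cells/well, scratched after 24 h; test chemical added within 30 min, 6-point concentration response in triplicate (0.1% DMSO vehicle). After 24 h wound recovery, cells fixed and Hoechst-stained nuclei in wound area imaged; Cytochalasin D reference control.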
# [7] = VALA_MIGHUV1_ScratchOnly_CellCount: Viability Assessment in the VALA Sciences human Umbilical Vein Endothelial Cell Migration (MIGHUV) Assay, Scratch Wound Inhibited Recovery (AID 2284327; active means hit-call score of the fitted dose curve at least 0.9, where 1 is the maximum)
# In short: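 HUVEC scratched after 24 h culture, chemical added within 30 min at 6 concentrations in triplicate (0.1% DMSO vehicle). After 24 h recovery, fixed cells were counted by Hoechst nuclear imaging in the wound area.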
# [8] = VALA_TUBIPS_Antagonist_CellCount: Viability Assessment in the VALA Sciences human iPS-derived Endothelial Tubule Formation (TUBIPS) Antagonism Assay (AID 2284335; active means hit-call score of the fitted dose curve at least 0.9, where 1 is the maximum)
# [9] = VALA_MIGHUV1_ScratchOnly_WoundArea: VALA Sciences human Umbilical Vein Endothelial Cell Migration (MIGHUV) Assay, Area of Scratch Wound Inhibited Recovery (AID 2284336; active means hit-call score of the fitted dose curve at least 0.9, where 1 is the maximum)
# In short: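 HUVEC monolayers (9000 cells/well) were scratched after 24 h, dosed within 30 min (six concentrations, triplicate, 0.1% DMSO), allowed 24 h recovery, then fixed. Hoechst-stained nuclei in the wound imaged; cytochalasin D as reference.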
# [10] = VALA_TUBHUV_Agonist_TubuleLength: VALA Sciences human Umbilical Vein Endothelial Tubule Formation (TUBHUV) Agonism Assay (AID 2284337; active means hit-call score of the fitted dose curve at least 0.9, where 1 is the maximum)
# In short: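 HUVEC co-cultured with fibroblasts (1:3) 3 days in 10 ng/ml VEGF, then 3 days with compound plus VEGF; 0.1 % DMSO neutral control. Fixed, nuclear and CD31 stained; tubule length by fluorescence imaging.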
# [11] = VALA_TUBIPS_Agonist_CellCount: Viability Assessment in the VALA Sciences human iPS-derived Endothelial Tubule Formation (TUBIPS) Agonism Assay (AID 2284338; active means hit-call score of the fitted dose curve at least 0.9, where 1 is the maximum)
# IYD (gene 389434) = assay: CCTE_GLTED_hIYD: CCTE's human Iodotyrosine Deiodinase (xIYD) Inhibition Assay, Great Lakes Toxicology and Ecology Division (GLTED) Lab (AID 2284317; active means hit-call score of the fitted dose curve at least 0.9, where 1 is the maximum;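 further: cell-free human IYD enzyme made in baculovirus insect cells; iodide freed from monoiodotyrosine measured by cerium arsenite color change at 420 nm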)
# In short: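 Absorbance change at 420 nm from the iodide-catalysed cerium-arsenic reaction reports free iodide released by human IYD from monoiodotyrosine. Enzyme, substrate and chemical are incubated 3 h; loss of signal is fitted relative to DMSO baseline.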
# [12] = VALA_TUBHUV_Antagonist_TubuleLength: VALA Sciences human Umbilical Vein Endothelial Tubule Formation (TUBHUV) Antagonism Assay (AID 2284325; active means hit-call score of the fitted dose curve at least 0.9, where 1 is the maximum)
# In short: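 HUVEC–HDF co-culture (1:3) pre-grown 3 days with 10 ng/ml VEGF, then 3 days with compound plus VEGF. Fixed, nuclear and CD31 stained; total tubule length by imaging versus 0.1% DMSO; suramin 100 uM positive control.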
# [13] = TAMU_PeakParms_SingleDonor1434_Asystole: Texas A&M University (TAMU) 1.5-hr Human Induced Pluripotent Stem Cell (iPSC)-derived Cardiomyocytes Calcium (Ca+2) Flux Assay for Cardiotoxicity: Asystole (quiescence of beating) (AID 2284328; active means hit-call score of the fitted dose curve at least 0.9, where 1 is the maximum)
# In short: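 Average Ca2+-flux peak frequency (beats/s) was recorded in single-donor iPSC-derived cardiomyocytes after 90 min exposure (0.2–100 uM final, 0.5% DMSO). Asystole POD set as EC95 against DMSO, no preprocessing.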
# [14] = CCTE_Mundy_HCI_iCellGluta_NOG_NeuriteLength: CCTE's Neurite Outgrowth Assay in iCellGluta cells for Neurite Length, Mundy Lab (AID 2284318; active means hit-call score of the fitted dose curve at least 0.9, where 1 is the maximum)
# In short: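 Automated high-content imaging of betaIII-tubulin (Alexa Fluor-488) and Hoechst-stained cells gave neurite length, normalized to the DMSO baseline.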
# [15] = IUF_NPC1_cytotoxicity_72hr: Cytotoxicity Assessment at 72 hours in the Leibniz Research Institute for Environmental Medicine (IUF) Neural Progenitor Cell Proliferation Assay (NPC1) (AID 2284332; active means hit-call score of the fitted dose curve at least 0.9, where 1 is the maximum;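 further: rising LDH signal means more cytotoxicity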)
# In short: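 Spheres of primary human neural progenitors are plated one per well on day 0 in growth-factor medium and dosed at once. After three days at 37C, supernatant LDH is measured fluorimetrically via resazurin reduction.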
# [16] = CCTE_Mundy_HCI_iCellGluta_NOG_NeuronCount: CCTE's Neurite Outgrowth Assay in iCellGluta cells for Neuron Count, Mundy Lab (AID 2284340; active means hit-call score of the fitted dose curve at least 0.9, where 1 is the maximum;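 further: cells fixed about 48 h after compound addition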)
# In short: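 Neuron count read by automated high-content imaging of Hoechst 33342 and betaIII-tubulin/Alexa Fluor-488 labelling in human iPSC glutamatergic neurons. Activity fitted relative to DMSO.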
# [17] = CCTE_Mundy_HCI_iCellGluta_NOG_NeuriteCount: CCTE's Neurite Outgrowth Assay in iCellGluta cells for Neurite Count, Mundy Lab (AID 2284342; active means hit-call score of the fitted dose curve at least 0.9, where 1 is the maximum;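 further: chemical exposure about 48 hours starting 2 hours after plating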)
# Description: CCTE_Mundy_HCI_iCellGluta_NOG is a multiplexed, cell-based-readout assay that uses iCell GlutaNeurons from FUJIFILM Cellular Dynamics, Inc. (FCDI), human glutamatergic enriched neurons derived from induced pluripotent stem (iPS) cells, with measurements taken at 50.33 hours after chemical dosing in a microplate: 96-well plate.CCTE_Mundy_HCI_iCellGluta_NOG_NeuriteCount is one of four components of the CCTE_Mundy_HCI_iCellGluta_NOG assay. It measures neurite outgrowth related to number of neurites using High Content Imaging of fluorescently labelled markers.Data from the assay component CCTE_Mundy_HCI_iCellGluta_NOG_NeuriteCount was analyzed at the endpoint CCTE_Mundy_HCI_iCellGluta_NOG_NeuriteCount in the positive analysis fitting direction relative to DMSO as the negative control and baseline of activity. Using a type of morphology reporter, loss-of-signal activity can be used to understand developmental effects.
# Exposure starts 2 hours post-plating by adding 10 ul of the working solution to 90 ul of media in the wells for a 1/10 dilution. Forty-eight hours after chemical treatment cells are fixed by direct addition of 100 ul of warm (37C) Dulbecco's phosphate buffered saline (DPBS) fixative solution containing 8% paraformaldehyde, 8% sucrose, and 0.1% of 3 mg/ml Hoechst 33342 into each well. Primary antibodies are prepared by dilution in Immunocytochemical Staining Buffer (ISB), 10X Dulbecco's PBS, 0.1% Saponin, 5% Bovine Serum Albumin, 0.5% NaN3 (Sodium Azide) and betaIII-tubulin (rabbit anti-betaIII-tubulin, 1:800) followed by Alexa Fluor-488 secondary (1:500) to label neuronal cell bodies and neurites. A Cellomics ArrayScan VTi HCS Reader is used for automated image acquisition and analysis of neurite outgrowth.
smiles,measurement,setting,value
Cc1cccc(Nc2cc(Cl)nc(SCC(=O)O)n2)c1C,AC50,SERPINA7 (gene 6906),22 µM (active)
COc1ccc(C)cc1N,outcome,[1],inactive
same,outcome,[2],inactive
same,outcome,SRD5A2 (gene 6716),inactive
CC=Cc1ccc(O)c(OC)c1,outcome,[1],inactive
same,outcome,[2],inactive
same,outcome,SRD5A2 (gene 6716),inactive
C1CCC(SSC2CCCCC2)CC1,outcome,[1],inactive
same,outcome,[2],inactive
same,outcome,SRD5A2 (gene 6716),inactive
COc1cccc2c1C(=O)c1c(O)c3c(c(O)c1C2=O)C[C@@](O)(C(=O)CO)C[C@@H]3O[C@H]1C[C@H](N)[C@H](O)[C@H](C)O1,AC50,[3],7.41 µM (active)
same,AC50,[4],0.00843 µM (active)
same,AC50,[5],4.93 µM (active)
Oc1ccc2ccccc2c1N=Nc1ccccc1,outcome,[6],inactive
same,outcome,[1],inactive
same,outcome,[2],inactive
same,outcome,SRD5A2 (gene 6716),inactive
same,outcome,[7],inactive
same,outcome,[8],inactive
same,outcome,[9],inactive
same,outcome,[10],inactive
same,AC50,[11],31.9 µM (active)
same,AC50,SERPINA7 (gene 6906),22.2 µM (active)
COc1cc(S(=O)(=O)O)c(C)cc1N=Nc1c(O)ccc2cc(S(=O)(=O)O)ccc12,AC50,IYD (gene 389434),154 µM (active)
same,AC50,[1],24.8 µM (active)
same,outcome,[2],inactive
same,AC50,SRD5A2 (gene 6716),60.2 µM (active)
same,AC50,SERPINA7 (gene 6906),35 µM (active)
COC(=O)c1ccc(O)cc1,outcome,[12],inactive
same,outcome,[13],inactive
same,outcome,[8],inactive
same,outcome,[11],inactive
C[Si]1(C)O[Si](C)(C)O[Si](C)(C)O[Si](C)(C)O1,outcome,[14],inactive
same,outcome,[15],inactive
same,outcome,[16],inactive
same,outcome,[17],inactive
COc1cc(-c2nc(NC(=O)c3cc4cc(C)cc(C)c4n3CC(=O)O)sc2CCC2CCCCC2)c(OC)cc1Cl,outcome,[1],inactive
same,outcome,[2],inactive
same,AC50,SRD5A2 (gene 6716),26.3 µM (active)
COc1ccc2c(c1)c(CC(=O)O)c(C)n2C(=O)c1ccc(Cl)cc1,AC50,[3],5.9 µM (active)
same,AC50,[4],10.2 µM (active)
same,AC50,[5],15.5 µM (active)
same,AC50,SERPINA7 (gene 6906),1.71 µM (active)
Nc1ccc(S(=O)(=O)c2ccc(N)cc2)cc1,AC50,SERPINA7 (gene 6906),50 µM (active)
Cc1ccc(C)c(O)c1C,AC50,SERPINA7 (gene 6906),33.1 µM (active)
O=c1c(O)c(-c2ccc(O)c(O)c2)oc2cc(O)cc(O)c12,AC50,[1],26.7 µM (active)
same,AC50,[2],23.3 µM (active)
same,outcome,SRD5A2 (gene 6716),inactive
same,outcome,[8],inactive
same,outcome,[9],inactive
same,outcome,[10],inactive
CC1=C(/C=C/C(C)=C/C=C/C(C)=C/CO)C(C)(C)CCC1,AC50,[3],67.5 µM (active)
same,AC50,[4],34.6 µM (active)
same,AC50,[5],33.5 µM (active)
